From PubChem BioAssay
Shown are actives, neighbours in structure and some others; about 2.3% of the full set was active somewhere.
M1 ag parental: counter-screen for M1 agonists: effect in parental CHO-K1 cells | AID 602248, 2012 | activation, % at 3 µM | Fluo-8 calcium fluorescence; scaled to maximal ATP response, vehicle zero | 360,000 tested, 0.48% active; in the data active means activation above about 15%;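 further: untransfected CHO-K1 host cells lacking M1 receptor as counterscreen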
CHRM1 agonist: human M1 muscarinic receptor agonists, primary screen, Fluo-8 calcium fluorescence, CHO-K1 cells, HTS | 360,000 tested, 0.33% active | CHO-K1 hM1, agonist mode; 0% DMSO, 100% acetylcholine EC100 | activation, % at 3 µM | Muscarinic acetylcholine receptor M1 (Homo sapiens), P11229;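 active means activation above the run's mean compound activation plus 3 SD, cut at about 16% in these data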;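 further: peak over basal fluorescence ratio within a 140 s kinetic read after compound addition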
Target sequence (P11229 whole entry, looked up): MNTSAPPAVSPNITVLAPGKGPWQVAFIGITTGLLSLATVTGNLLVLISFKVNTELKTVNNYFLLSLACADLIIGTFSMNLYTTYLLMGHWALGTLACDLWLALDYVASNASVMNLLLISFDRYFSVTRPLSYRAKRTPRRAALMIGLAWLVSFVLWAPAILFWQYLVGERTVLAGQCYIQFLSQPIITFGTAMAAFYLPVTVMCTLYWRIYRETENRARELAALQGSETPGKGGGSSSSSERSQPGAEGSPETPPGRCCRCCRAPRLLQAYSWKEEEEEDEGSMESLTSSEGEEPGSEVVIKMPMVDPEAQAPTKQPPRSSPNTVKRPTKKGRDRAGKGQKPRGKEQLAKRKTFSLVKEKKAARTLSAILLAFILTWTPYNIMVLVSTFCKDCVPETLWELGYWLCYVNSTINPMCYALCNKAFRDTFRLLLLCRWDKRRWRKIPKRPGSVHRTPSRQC
M1 PAM parental: nonselective calcium activators in parental CHO-K1 cells, primary screen, counter-screen for M1 PAM project, cell-based, Fluo-8 calcium fluorescence, full deck, 1536-well. ATP EC20; 0% at ATP EC20, 100% at ATP max. activation, % at 3 µM. 360,000 tested, 0.02% active. AID 602247, 2012;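 active means activation above the run cutoff, the mean activation of all test compounds plus 3 SD, cut at about 40% in these data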;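 further: peak over basal fluorescence ratio in a 140 s read after ATP addition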
CHRM1 PAM: human M1 muscarinic receptor positive allosteric modulators, primary screen, CHO-K1 cells, Fluo-8 calcium fluorescence, 1536-well. CHO-K1 hM1, ACh EC20; 0% = ACh EC20, 100% = maximal ACh. activation, % at 3 µM. 360,000 tested, 0.088% active. AID 588819, 2011; in the data active means activation above about 19%, passing the limit was not always enough
CHO-K1 Ca antag: nonselective inhibitor or artifact in parental CHO-K1 cells | 360,000 tested, 0.6% active | inhibition, % at 3 µM | ATP-induced calcium, Fluo-8 fluorescence;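 active means inhibition above a per-plate cutoff, the plate's mean sample inhibition plus 3 SD, cut at about 24% in these data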;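 further: 0% = DMSO plus EC80 ATP and 100% = DMSO alone without ATP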
CHRM1 antagonist: human M1 muscarinic receptor antagonists, primary screen, CHO-K1 cells, Fluo-8 calcium fluorescence, 1536-well; CHO-K1 hM1, ACh EC80 antagonist; inhibition, % at 3 µM; 360,000 tested, 1.3% active; AID 588852, 2011;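 active means percent inhibition above its own plate's cutoff, namely the mean of that plate's compound wells plus 3 SD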;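 further: peak over basal fluorescence ratio during 140 s after agonist addition; 0% = ACh EC80 plus DMSO and 100% = DMSO alone without agonist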
* marks the source's active call; other numbers are inactive results.

SMILES | M1 ag parental | CHRM1 agonist | M1 PAM parental | CHRM1 PAM | CHO-K1 Ca antag | CHRM1 antagonist
CCc1nc2c(OCC(=O)C(C)(C)C)cccn2c1N(C)C(=O)CC(C)C | 0 | -2 | -7 | -4 | 3 | -1
O=C(Nc1ccccc1)c1cccc(NC(=O)c2ccco2)c1 | 10 | 2 | 26 | 7 | -5 | -6
CC1CCC(C(C)C)C(OC(=O)CSc2nc(N)cc(=O)[nH]2)C1 (stereo not given) | 3 | 0 | -8 | 2 | -4 | 2
Cc1ccccc1Nc1nc(N)nc(CSc2nc3ccccc3c(=O)n2C)n1 | 18* | 8 | -2 | -13 | 29* | 31
O=C(c1ccc2c(c1)OCO2)C1CCCN(C2CCN(CCc3ccccc3)CC2)C1 (stereo not given) | 1 | -14 | 21 | -35 | -15 | 74*
COCCNc1nc(Oc2ccc(CC(=O)OC)cc2)c2sc(-c3ccccc3)cc2n1 | 1 | -3 | 16 | 8 | -11 | -9
O=C1CC(N2CCN(Cc3ccc4c(c3)OCO4)CC2)C(=O)N1c1ccccc1 (stereo not given) | 2 | -7 | 23 | -5 | -18 | 4
COc1ccc2cc(C(N)=O)c(=Nc3ccccc3)oc2c1 | 0 | -7 | 21 | 12 | -3 | -7
O=C(COc1cccc(F)c1)Nc1nc(-c2cccnc2)cs1 | 2 | -3 | 7 | 16 | -12 | -5
Cc1c(C(=O)NCC2COc3ccccc3O2)oc2ccc(S(=O)(=O)N3CCOCC3)cc12 (stereo not given) | 5 | 2 | 0 | -7 | 13 | 35*
COc1ccc(CN2CCC(Cc3ccccc3)CC2)cc1OC | 0 | -11 | -25 | -14 | 14 | 25
CCCCOc1ccc(C(=O)NCC(=O)N2CCN(C/C=C/c3ccccc3)CC2)cc1 | 3 | 12 | -13 | -22 | 6 | 44*
CC1C(=O)N(Cc2cn(Cc3ccco3)nn2)CCS(=O)(=O)N1Cc1ccc(-c2ccc(Cl)cc2)cc1 (stereo not given) | 0 | -5 | -11 | -1 | 28* | -4
CC(C)OC(=O)CSc1nnc(CNc2ccc(Cl)cc2)n1Cc1ccccc1 | 4 | 1 | -8 | -12 | 36* | 20
Clc1cccc2sc(-c3nnc(-c4ccccc4)o3)c(Cl)c12 | 0 | -3 | -7 | -2 | 26* | 4
COc1cc(CNC[C@H]2O[C@@H](n3cc(C)c(=O)[nH]c3=O)C[C@@H]2O)ccc1OCc1cccc(Cl)c1 | 0 | -10 | 10 | 3 | -7 | -17
Cc1ccc(NS(=O)(=O)c2ccc(-n3cccn3)cc2)nc1 | 2 | -4 | 12 | 4 | 31* | -7
C#CC[N+]1(CC#Cc2ccccc2)CCOCC1 | -1 | -6 | -5 | 9 | 16 | -21
Cc1cccc(N2CCN(C(=O)C3CCN(S(=O)(=O)c4cccc5nsnc45)CC3)CC2C)c1 (stereo not given) | 8 | 4 | 13 | -16 | 0 | 25*
COCc1ccc(C(=O)N(C)CC2CCCN(CCc3ccc(Cl)cc3)C2)o1 (stereo not given) | 2 | -7 | 27 | -15 | -16 | 23
COc1ccc(C(CNC(=O)c2oc3ccc(OC)cc3c2C)N2CCCC2)cc1 (stereo not given) | 0 | -6 | -30 | -11 | 30* | 14
C=C1C(=O)C23C(O)C1CCC2C12CCCC(C)(COC(C)=O)C1C(O)C3(O)OC2 (stereo not given) | 1 | -2 | -1 | 2 | 1 | 1
c1ccc(CN2CCN(C(c3ccccc3)c3nnnn3Cc3ccccc3)CC2)cc1 (stereo not given) | 0 | -8 | 18 | -3 | -8 | -19
OC1(c2ccccc2)CNCCc2ccccc21 (stereo not given) | 3 | -4 | 17 | 5 | -15 | -12
CCOC(=O)c1nonc1NC(C)=O | 0 | -3 | 0 | 10 | 4 | -6
SMILES | M1 ag parental | CHRM1 agonist | M1 PAM parental | CHRM1 PAM | CHO-K1 Ca antag | CHRM1 antagonist
Cn1c(SCC(=O)Nc2ccc3nc(SCC(=O)N4CCCC4)sc3c2)nnc1-c1ccc(N)cc1 | -1 | -6 | -7 | -7 | 31* | 12
CC(NC(=O)NCCCC(=O)O)(C(F)(F)F)C(F)(F)F | 0 | 0 | -5 | 6 | 25* | -1
CCOc1ccc(NCc2cccn2-c2nnc(N3CCC(C(=O)NCCCN4CCCCC4)CC3)s2)cc1 | 0 | -5 | 3 | -21 | -11 | 63*
O=C(OCCCc1cc2ccccc2c(=O)o1)c1ccc2c(c1)OCO2 | 1 | 4 | -19 | 10 | 10 | 11
CC(C)(C)NC(=O)CSc1nnc(-c2ccncc2)o1 | 0 | -3 | 1 | 4 | 25* | -3
Nc1ccn([C@@H]2O[C@H](CNCc3cnc(N4CCOCC4)nc3)[C@@H](O)[C@H]2O)c(=O)n1 | 0 | -1 | 13 | 8 | -5 | -12
O=C1CSC(=Nc2ccc(Cl)cc2)N1Cc1ccco1 | 4 | -4 | -20 | -6 | 29* | 14
CN(C(=O)CSc1nnc(-c2ccccc2F)n1N)C1CCCCC1 | 1 | -1 | 4 | 6 | 8 | 3
CC(C)Oc1cccc(C(=O)NC(=S)Nc2ccc(N3CCN(C)CC3)cc2)c1 | 4 | -4 | 19 | -27 | -7 | 99*
COc1cc(/C=C2\SC(=Nc3ccccc3)NC2=O)cc(Cl)c1O | 38* | 79* | -8 | -25 | 32* | 50*
CC1CCN(S(=O)(=O)c2ccc(NC(=O)CN3CCCC(C)C3)cc2)CC1 (stereo not given) | 0 | -7 | -6 | -5 | 7 | 5
O=C(Nc1ccccc1)Nc1ccc(Br)c(Cl)c1 | 13 | 0 | 3 | -13 | 27* | 28
Cc1ccc(C2C3=C(CC(C)(C)CC3=O)Nc3n[nH]c(C)c32)cc1 (stereo not given) | 0 | 1 | -5 | 4 | 25* | 0
O=C(Nc1cccc2ccccc12)c1ccc2sc([C@@H]3O[C@H](CO)[C@H](O)[C@H](O)[C@H]3O)nc2c1 | 0 | 6 | -10 | 9 | 9 | -4
O=C1C(=O)N(CCN2CCOCC2)C(c2ccc(F)cc2)/C1=C(/O)c1ccc(S(=O)(=O)N2CCOCC2)cc1 (stereo not given) | 0 | -7 | 1 | -10 | -6 | 31*
Cc1cnc(CNC(=O)c2ccc3oc(C(C)C)nc3c2)[nH]1 | 2 | -6 | -14 | 5 | 7 | -5
CC1(C(=O)NCCC#N)CCN1C(=O)CC(c1ccccc1)c1ccccc1 (stereo not given) | 1 | -3 | 13 | -1 | -9 | -6
